A selection: hits, their analogues and other compounds. The true share with any hit is near 19%.
DT40 TDP1 no CPT = qHTS for Inhibitors of human tyrosyl-DNA phosphodiesterase 1 (TDP1): qHTS in cells in absence of CPT. DT40 Tdp1-/- hTDP1 cells, no CPT, ATP luminescence, 48 h. Potency, µM (top dose mostly 46.2 µM), without a hit: top-dose activity change, negative = growth inhibition, usual class: inhibitors. 420,000 tested, 15% active. AID 686978, 2013; note: potency is the fitted concentration of half-maximal effect; nearly all actives have a fitted effect of over 55% in size
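Seeded 400 DT40-hTDP1 cells/well (vehicle DMSO, no 20 nM CPT); pinned compounds; ≥48 hr at 37 °C; CellTiter-Glo luminescence as viability measure.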
IL1B secr inh = qHTS for Inhibitors of Inflammasome Signaling: IL-1-beta AlphaLISA Primary Screen | AID 743279, 2014 | 360,000 tested, 4.7% active | THP-1 LPS/ATP IL-1B secretion, AlphaLISA, 16 h; stronger effect = lower value | activity change, % at 57.5 µM; in the data active = activity change below about -50%; inconclusive = mostly about -30% to -49%
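Secreted IL-1B measured by AlphaLISA bead assay after 16 h compound exposure of THP-1 cells; compounds (final up to 57.5 uM) added 1 h before LPS (250 ng/mL) and ATP (1.25 mM) stimulation; lower signal means less secretion.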
HT1080NT lethal = qHTS for induction of synthetic lethality in tumor cells producing 2HG: qHTS for the HT-1080-NT fibrosarcoma cell line; HT-1080-NT fibrosarcoma viability, CellTiter-Glo ATP luminescence, 48 h; Potency, µM (titrated, usually from 46.1 µM), without a hit: at the highest dose activity, negative = less viability, usual class: cytotoxic; 360,000 tested, 1.6% active;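 note: NT is the 2HG producing partner of a matched IDH1 knockdown line; potency is the fitted concentration of half-maximal effect; 0% = DMSO-treated cells and -100% = media-only wells without cells; nearly all actives have a fitted effect of over 55% in size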
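A 48-hour cytotoxicity screen used HT-1080-NT cells plated 2 hours before compound delivery. ATP-based CellTiter-Glo luminescence measured viability, normalized to DMSO and no-cell controls.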
DT40 TDP1 CPT = qHTS for Inhibitors of human tyrosyl-DNA phosphodiesterase 1 (TDP1): qHTS in cells in presence of CPT; chicken DT40 Tdp1-/-;hTDP1 cells + 20 nM CPT, ATP luminescence, 48 h; Potency, µM (titrated, usually from 46.2 µM), for the others: at the top dose activity change, negative = growth inhibition, usual class: inhibitors; 420,000 tested, 12% active; note: potency is the fitted concentration of half-maximal effect; nearly all actives have a fitted effect of over 55% in size
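Cell growth measured by CellTiter-Glo luminescence after a minimum 48 h, 37 C compound exposure with 20 nM CPT in Tdp1-knockout DT40 cells stably expressing hTDP1, seeded 400/well; qHTS titration format.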
HT1080 IDH1KD tx = qHTS for induction of synthetic lethality in tumor cells producing 2HG: qHTS for the HT-1080-IDH1KD cell line; HT-1080 IDH1 knockdown viability, ATP luminescence, 48 h; Potency, µM (doses to about 46.1 µM), for inactives: top-dose activity, negative = toxicity, most hits filed as cytotoxic; 360,000 tested, 2% active;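 note: potency is the fitted concentration of half-maximal effect; 0% = DMSO wells and -100% = cell-free medium wells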
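After a 2 h attachment period, IDH1KD HT-1080 cells took pin-transferred compound for 48 h at 37 °C; ATP-based luminescence after 10 min room-temperature reagent incubation reported viability.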
* hit, by the source's call; ? = inconclusive; . = not tested or not shown; [ ] = dose if it differs, or a comment. Unless noted, calls come from the whole dose curve; as a rule, active = well fitted curve in the direction sought with a large enough effect; inconclusive = small, poorly fitted or top-dose-only effect, or another doubt; inactive = no such curve, though single readings can be large; an effect the other way counts as inactive or inconclusive. Unless noted, % is set by controls: 0 for no effect and ±100 for the full control effect.

SMILES	DT40 TDP1 no CPT	IL1B secr inh	HT1080NT lethal	DT40 TDP1 CPT	HT1080 IDH1KD tx
CN(CC(=O)NCc1ccccc1Cl)S(=O)(=O)c1ccc2c(c1)n(C)c(=O)c(=O)n2C	24%	-2	0%	2%	6%
CC(C)N1CCc2c(sc(NC(=O)CCS(=O)(=O)c3ccccc3)c2C#N)C1	26µM*	-12	-14%	?	1%
COC(=O)C1C(=O)c2c([nH]c(C(=O)OC3CCCC3)c2C)CC1C (centres undefined)	?	?	2%	-78%	-1%
CCOC(=O)N1CCN(C(=O)CSCC(=O)Nc2nc(-c3ccc(-c4ccccc4)cc3)cs2)CC1	3.3µM*	27	?	3.3µM*	?
COC(=O)c1ccc2nc(-c3ccco3)c(Cc3cccc(Cl)c3)n2c1	16µM*	24	1%	?	12%
CCCCNC(=O)C1(C)CCCCN1C(=O)c1ccc2sccc2c1 (centres undefined)	16µM*	11	19%	?	10%
FC(F)(F)c1ccc(C2[C@H]3CN(Cc4cccnc4)[C@H](c4ccccc4)C34CC2(c2cccnc2)C4)cc1 (some centres undefined)	21µM*	-14	?	23µM*	?
CC(C)CCc1noc(CN2CCN(CC(=O)NC(C)C)CC2)n1	26µM*	22	-12%	26µM*	-5%
COc1ccccc1CNS(=O)(=O)CCNC1CC1	-21%	8	15%	-9%	1%
CCOc1ccc(NC(=O)Nc2nnc(N3CCCCC3C)s2)cc1 (centres undefined)	23µM*	.	.	23µM*	.
COc1ccc(Oc2ncc3nc(-c4cc(F)cc(F)c4)c(=O)n(C)c3n2)cc1	-23%	.	.	-3%	.
Cc1c(Cl)cccc1-c1ccc(C(=O)N2CCN(c3ccc([N+](=O)[O-])cc3)CC2)o1	26µM*	-30	21%	?	15%
Cc1nc2ccc(S(=O)(=O)NCC(=O)NC(C)c3ccccc3)cc2s1 (centres undefined)	1%	5	1%	-5%	-2%
Cc1ccc(C)c(OCC(O)CN2CCN(CCN3C(=O)c4cccc5cccc(c45)C3=O)CC2)c1 (centres undefined)	18µM*	-102*	16µM*	16µM*	?
COc1ccc(NC(=O)c2ccccc2)cc1NS(=O)(=O)c1ccc(F)cc1	-16%	14	1%	1%	-1%
COc1ccccc1CNCCS(=O)(=O)NCc1ccccc1	?	-1	3%	-22%	4%
NC(=NCCc1ccccc1)NS(=O)(=O)c1ccccc1F	-25%	10	-3%	-8%	-1%
Cc1cc(Nc2cccc(Cl)c2)nc2ccc(NC(=O)Cc3ccc(Cl)cc3)cc12	?	.	.	18µM*	.
COc1ccc2c(C)cc(SCC(=O)NC3CCCC3)nc2c1	?	6	-1%	-24%	-1%
COC(=O)Cn1c(N2CCCC2)nc2c1c(=O)n(C)c(=O)n2C	18%	3	3%	1%	2%
OC[C@@H]1CN(Cc2ccccc2)C[C@H](n2cnc3c(NC4CCCC4)ncnc32)O1	?	5	6%	?	20%
O=[N+]([O-])c1ccc(C=NNc2ccccc2)cc1	?	-6	-10%	-7%	?
Cc1ccc(C)c(N2CCN(C(=O)c3cn(CC(C)C)c(=O)c4c3c3ccccc3n4C)CC2)c1	23µM*	.	.	?	.
CC(C)(C)NC(=O)CSc1ncnc2c1cnn2-c1ccccc1	?	-11	-3%	?	-16%
Cc1cccc2sc(N(CCCN(C)C)C(=O)c3nc4ccccc4s3)nc12	13µM*	-1	1%	13µM*	-1%
SMILES	DT40 TDP1 no CPT	IL1B secr inh	HT1080NT lethal	DT40 TDP1 CPT	HT1080 IDH1KD tx
O=C(Nc1ccc2c(c1)C(=O)c1ccccc1-2)c1ccccc1	?	4	13%	8%	-3%
CCOc1cc(-c2ccc3c(c2)OCO3)cc(=[O+]CC)c2c(C)oc(C)c12	14µM*	.	.	?	.
CCCOc1ccc(OC(=O)c2cn(-c3ccc(OC)cc3)c(=O)c3ccccc23)cc1	16µM*	.	.	?	.
COc1cc(-c2nnc(-c3ccco3)o2)ccc1OCc1ccccc1	?	?	-17%	?	-27%
CN(CC(=O)Nc1ccc(Cl)c(C(F)(F)F)c1)C(=O)Cc1ccsc1	16µM*	-89*	-27%	16µM*	-12%
O=C(OCn1nnc2ccccc2c1=O)c1ccc2c(=O)n3c(nc2c1)CCC3	0%	15	-2%	-25%	-4%[9.24 µM]
O=C(CCc1nc2ccccc2c(=O)[nH]1)NCCN1C(=O)S/C(=C\c2ccccc2Cl)C1=O	?	-13	-2%	?	1%
Cc1ccc(Cn2c(=O)n(CC3CCC(C(=O)N4CCOCC4)CC3)c(=O)c3sccc32)cc1 (centres undefined)	16µM*	.	.	21µM*	.
O=C1OC[C@H]2CCCN2C(=O)[C@@H](CC(=O)N(CCO)Cc2ccccc2)C/C=C\C[C@@H]1Cc1ccc(F)cc1	18µM*	-25	-9%	7.3µM*	0%
CCc1nn(CC(=O)NCCCN(CC(C)C)CC(C)C)c(=O)c2cc3sc(C)cc3n12	?	.	.	-5%	.
Cc1cc(C(=O)N2CCC2(C)C(=O)O)nn1C(C)(C)C (centres undefined)	-1%	4	24%	-1%	-2%
CC(/C=N/Nc1nc2ccccc2[nH]1)=C\c1ccccc1	?	-4	?	15µM*	?
Cc1ccc2nc(SCC(=O)OCc3ccccc3)nc(=O)n2c1	5%	-56*	-17%	1%	-7%
CCOC(=O)C1(C)Oc2cccnc2NC1=O (centres undefined)	-13%	-70*	3%	-4%	0%
CCOc1ccc(CNCc2ccccc2Cl)cc1	?	?	-71%	16µM*	-18%
Cc1cc(=O)n2[nH]c(C(F)(F)F)c(-c3ccccc3)c2n1	?	1	18%	1%	4%
O=C(NCC1CCCO1)C(c1cccs1)N(C(=O)Cn1nnc(-c2cccs2)n1)C1CCCC1 (centres undefined)	-12%	-27	-2%	-17%	-5%
CCCn1c(CCl)nc2cc(S(=O)(=O)N3CCOCC3)ccc21	-7%	37	13%	4%	-1%
COc1ccc(C2=CC(=O)C[C@H](c3ccc4c(c3)OCO4)C2)cn1	-15%	-16	5%	-26%	3%
Cc1ccc(N(C)S(=O)(=O)c2cccc(C(=O)NCC(c3cccs3)N3CCOCC3)c2)cc1 (centres undefined)	?	-4	-14%	?	-18%
CC(C)NC(=O)N[C@H]1CC[C@H](CC(=O)NCc2ccc(Oc3ccccc3)cc2)O[C@@H]1CO	?	26	-8%	?	-4%
COc1ccc(C(=O)C[n+]2ccc(Cl)c3ccc(Cl)cc32)cc1	7.9µM*	.	.	7.9µM*	.
